KB-3-1 cytotox: qHTS assay for MDR1-selective chemotherapeutics: Primary screen using the parental adenocarcinoma cell KB-3-1 | KB-3-1 viability, CellTiter-Glo ATP luminescence, 72 h | Potency, µM (titrated, usually from 46.1 µM), usual class: cytotoxic | 400,000 compounds, 1.4% hits | AID 1347075, 2019; note: nearly all actives have a fitted effect of over 60% in size
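Parental KB-3-1 viability, qHTS format: 72 h compound exposure, 37 °C; CellTiter-Glo; media-only wells and DMSO plates as controls; concentration-effect fits on corrected data.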
SW480 rereplic: A quantitative high throughput screen for small molecules that induce DNA re-replication in SW480 colon adenocarcinoma cells. Potency, µM (highest dose often 46.1 µM), actives largely listed as activators. SW480 DNA re-replication, Hoechst DNA content imaging, 48 h. 340,000 compounds, 1.8% hits. AID 624297, 2012; note: nearly all actives have a fitted effect of over 55% in size
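DNA re-replication was detected as more nuclei of elevated Hoechst intensity after 48 hr exposure to compound (23 nL pinned per well of 250 cells).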
MCF10A rereplic: A quantitative high throughput screen for small molecules that induce DNA re-replication in MCF 10a normal breast cells; MCF 10A DNA re-replication, Hoechst nuclear intensity, 48 h; Potency, µM (series often up to 46.1 µM), usual class: activators; 350,000 compounds, 2.9% hits; note: nearly all actives have a fitted effect of over 50% in size
KB-V1 cytotox: qHTS assay for MDR1-selective chemotherapeutics: Primary screen using the drug-selected MDR subline cells KB-V1; KB-V1 MDR cells viability, CellTiter-Glo, 72 h; Potency, µM (doses to about 46.1 µM), actives largely listed as cytotoxic; 400,000 compounds, 3.4% hits; note: nearly all actives have a fitted effect of over 60% in size
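KB-V1 cells (P-gp-expressing MDR subline of KB-3-1) in phenol-red-free DMEM with 10% FBS were exposed to library compounds over a concentration series for 72 h at 37 degrees C. Viability read by CellTiter-Glo luminescence; concentration-effect curves fitted after normalization.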
ELG1 DNA repair: qHTS screen for small molecules that inhibit ELG1-dependent DNA repair in human embryonic kidney (HEK293T) cells expressing luciferase-tagged ELG1; AID 504467, 2011; 330,000 compounds, 2.3% hits; HEK293T ELG1-luciferase reporter, luminescence, 16 h; DNA damage induced by 5-fluorouridine; Potency, µM (top dose mostly 46.1 µM), hits mostly inhibitors; note: nearly all actives have a fitted effect of over 55% in size
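In this reporter screen, reduction of luminescence relative to DMSO vehicle indicated activity. Compounds and 5-fluorouridine were added together to 2,000 cells per well, incubated for 16 hr at 37 °C, then developed with ONE-Glo.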
Of the large screens only hits and unclear results are named; the others gave an inactive call; ! = repeats disagree. Most compounds without a hit are left out; they make up all but 8.1% or so of the library. Calls come from the whole dose curve; as a rule, active = well fitted curve in the direction sought with a large enough effect; inconclusive = small, poorly fitted or top-dose-only effect, or another doubt; inactive = no such curve, though single readings can be large; an effect the other way counts as inactive or inconclusive.

Cc1ccc2sc(-c3ccc(NC(=O)c4cc(-n5cnnc5)ccc4Cl)cc3)nc2c1	KB-3-1 cytotox inconclusive, SW480 rereplic 15µM, MCF10A rereplic 2.6µM, ELG1 DNA repair inconclusive
O=C(CSc1cn(CCNC(=O)c2ccccc2F)c2ccccc12)Nc1ccc2c(c1)OCCO2	none (no result: SW480 rereplic, MCF10A rereplic, ELG1 DNA repair)
CC1CCCCN1CCCNC(=O)C1CCN(c2nnc(-n3cccc3)s2)CC1 (configuration not stated)	none
COCCN(C(=O)CSc1n[nH]c(-c2ccccc2)n1)c1c(N)n(CC(C)C)c(=O)[nH]c1=O	none
COc1cc(/C=C/C(=O)N(C)CC(=O)Nc2ccccc2SC)cc(OC)c1OC	KB-V1 cytotox 13µM, ELG1 DNA repair 16.4µM
COc1cccc(/C=C2\SC(=S)N(CCC(=O)N3CCCCC3)C2=O)c1	KB-3-1 cytotox inconclusive, MCF10A rereplic 10µM
CCOC(=O)c1cn(CC)c2cc(N3CCOCC3)c(F)cc2c1=O	none
COc1ccc(C2/C(=C(/O)c3ccc4c(c3)CC(C)O4)C(=O)C(=O)N2CCCn2ccnc2)cc1 (configuration not stated)	none
Cc1ncc([N+](=O)[O-])n1CC(=O)Nc1ccc(Cl)cc1	none
Cc1cc(N2C(=O)C(O)=C(C(=O)c3cc4ccccc4o3)C2c2cccc(Br)c2)no1 (configuration not stated)	MCF10A rereplic 18.4µM, KB-V1 cytotox inconclusive
COc1cc2c(cc1OC)CN(C(=O)CCC(=O)c1ccc(F)cc1)CC2	KB-3-1 cytotox 16.4µM, SW480 rereplic inconclusive, MCF10A rereplic inconclusive, KB-V1 cytotox inconclusive
O=S(=O)(c1ccc(Cl)c(NC(=S)N/N=C/c2ccc(O)cc2)c1)N1CCOCC1	KB-3-1 cytotox inconclusive, SW480 rereplic 18µM, MCF10A rereplic inconclusive, KB-V1 cytotox 21µM, ELG1 DNA repair 23µM
COC(=O)C1=C(C)NC(=O)NC1c1ccc(N2CCC(c3ccccc3)=N2)cc1 (configuration not stated)	SW480 rereplic 2.1µM, MCF10A rereplic 5.2µM, KB-V1 cytotox inconclusive, ELG1 DNA repair inconclusive
O=C1NC2=C(CCc3ccccc32)C(c2ccc(Br)cc2)N1 (configuration not stated)	MCF10A rereplic inconclusive, KB-V1 cytotox 21µM, ELG1 DNA repair inconclusive
Fc1ccc(Oc2nc(-c3ccccn3)nc3ccccc23)cc1	MCF10A rereplic inconclusive, KB-V1 cytotox inconclusive, ELG1 DNA repair inconclusive
COc1cc([N+](=O)[O-])cc(/C=N/NC(=O)c2ccc(NC(=O)c3ccc(C)cc3)cc2)c1O	KB-3-1 cytotox 5.2µM, SW480 rereplic inconclusive, ELG1 DNA repair inconclusive
OC1CCN(Cc2cn(Cc3ccccc3)nc2-c2cc3ccccc3o2)CC1	none
O=C(/C=C/c1cccs1)Nc1ccc(Br)cn1	KB-3-1 cytotox 1.3µM, SW480 rereplic inconclusive, MCF10A rereplic inconclusive, KB-V1 cytotox 0.366µM, ELG1 DNA repair inconclusive
NC(=O)C1CCN(C(=O)CSCc2ccccc2Cl)CC1	none
COc1cc2ncnc(NCc3cccs3)c2cc1OC	KB-3-1 cytotox inconclusive, MCF10A rereplic 2.6µM, KB-V1 cytotox inconclusive
CC(=O)Nc1cccc(-c2ccnc3c2CC(C)(C(=O)NCc2ccc(F)c(F)c2)O3)c1 (configuration not stated)	KB-3-1 cytotox 14.6µM, KB-V1 cytotox inconclusive (no result: SW480 rereplic, MCF10A rereplic, ELG1 DNA repair)
CCC(=O)Nc1cccc(-c2nnc(-c3ccccc3)o2)c1	none (no result: ELG1 DNA repair)
O=C(CCCCCn1c(=S)[nH]c2cc3c(cc2c1=O)OCO3)N1CCN(c2ccccc2)CC1	MCF10A rereplic inconclusive
CCOc1ccccc1C(=O)Nc1cc2c(cc1N1CCCC1)n(CC)c(=O)n2CC	KB-3-1 cytotox inconclusive, MCF10A rereplic inconclusive, KB-V1 cytotox inconclusive, ELG1 DNA repair 8.2µM
Oc1cccc(/C=N/Nc2ncnc3c2ncn3Cc2ccccc2)c1	MCF10A rereplic inconclusive, ELG1 DNA repair inconclusive
CCOC(=O)CN1N=C(/C=C/c2ccc(C)cc2)CCC1=O	KB-3-1 cytotox 5.2µM, KB-V1 cytotox 5.8µM, ELG1 DNA repair inconclusive
CCCCN1C(=O)C(=O)N(CC(=O)c2ccc3c(c2)CCCC3)C1=O	KB-V1 cytotox inconclusive
COCCNC(=O)CN1CCCCCC1	none
OCC1OC(n2ccc3c(NO)ncnc32)C(O)C1O (configuration not stated)	KB-3-1 cytotox 0.46µM, SW480 rereplic inconclusive, MCF10A rereplic 0.16µM, KB-V1 cytotox 0.52µM (no result: ELG1 DNA repair)
COc1ccc(CCNc2nc3c(c(=O)n(C)c(=O)n3C)n2Cc2ccc(F)cc2)cc1OC	KB-3-1 cytotox 18.4µM, KB-V1 cytotox 2.06µM (no result: SW480 rereplic, MCF10A rereplic, ELG1 DNA repair)
Cc1cc(NCc2ccccn2)n2nc(C)c(-c3ccccc3)c2n1	SW480 rereplic inconclusive, ELG1 DNA repair 23µM
O=C(c1ccc2c3c(cccc13)CC2)C1CCCN(Cc2cccnc2)C1 (configuration not stated)	none
CS(=O)(=O)c1ccc(Sc2nc3ccccc3[nH]2)c([N+](=O)[O-])c1	KB-3-1 cytotox inconclusive
COc1ccc2[nH]c3c(NCCC4=CCCCC4)ncnc3c2c1	KB-3-1 cytotox 3.7µM, SW480 rereplic inconclusive, MCF10A rereplic 21µM, KB-V1 cytotox 9.2µM, ELG1 DNA repair inconclusive
COc1ccc(NC(=O)CN(C)C(=O)Cc2ccc3c(c2)OCCO3)cc1	KB-V1 cytotox inconclusive
O=c1c2c3nc4ccccc4nc3n(/N=C/c3ccncc3)c2ncn1-c1ccccc1	none
Cn1ncc2c(Nc3ccc4ccccc4c3)ncnc21	SW480 rereplic 16µM, MCF10A rereplic inconclusive, KB-V1 cytotox inconclusive, ELG1 DNA repair inconclusive
COc1ccc(N(CC(=O)NC(C)(C)C)C(=O)CCC(=O)Nc2nccs2)cc1	none
O=C1C2CC=CCC2C(=O)N1c1cccc(OS(=O)(=O)c2ccc3ccccc3c2)c1 (configuration not stated)	MCF10A rereplic inconclusive, KB-V1 cytotox 21µM, ELG1 DNA repair inconclusive
COc1c(C)cc(C(=O)C2CCCN(C(=O)CCc3scnc3C)C2)cc1C (configuration not stated)	MCF10A rereplic inconclusive, KB-V1 cytotox inconclusive, ELG1 DNA repair 11.6µM
O=CNc1ccc2c(c1)Cc1cccc(NC=O)c1-2	KB-3-1 cytotox inconclusive, KB-V1 cytotox 6.5µM (no result: ELG1 DNA repair)
CCN(CC)S(=O)(=O)N1CCC(C(=O)NC2CCCc3ccccc32)CC1 (configuration not stated)	ELG1 DNA repair 16.4µM
Cc1ccc(S(=O)(=O)NCc2csc(-c3cccs3)n2)cc1	none
O=C(C1=NN(c2ccccc2)C2C(=O)N(c3ccccc3Cl)C(=O)C12)c1ccccc1 (configuration not stated)	none
COC(=O)c1ccc(C2C(C(=O)c3cc4ccccc4o3)=C(O)C(=O)N2c2cc(C)on2)cc1 (configuration not stated)	SW480 rereplic inconclusive, MCF10A rereplic 23.1µM
Cc1ccc(NC(=O)c2ccc3nc[nH]c3c2)nc1	KB-3-1 cytotox inconclusive, MCF10A rereplic inconclusive
CCOC(=O)C1CCN(C(=O)Nc2ccc3oc(C)nc3c2)CC1	none
